An excerpt weighted towards active compounds, which were near 21% of everything screened.
Shiga toxin inh – blocks Shiga toxin action in Vero cells. Vero cells, Shiga toxin protein synthesis inhibition reporter. actives 9.2% (n = 290,000). AID 2315. inhibition, % at 38.7 µM; in the data active = inhibition mostly above about 28%, no sharp cut-off; inactive = mostly below about 43%
Pf growth 96h – inhibits malaria parasite growth, 96 h; P. falciparum luciferase reporter growth, 96 h; Potency, µM (doses to about 28.7 µM), actives largely listed as inhibitors; actives 6.9% (n = 320,000); AID 504834; active = well fitted inhibition curve with a large enough effect; inconclusive = small, poorly fitted or top-dose-only effect, or another doubt; inactive = no such curve, though single readings can be large or run the other way
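Compounds incubated with erythrocytes infected by luciferase-expressing P. falciparum (2% hematocrit, 0.05% parasitemia final) for 96 hours, 37 C in 5% CO2. Growth inhibition scored as decreased luciferase luminescence.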
Pf growth 48h – P. falciparum growth inhibition at 48 hours (one generation). P. falciparum luciferase growth in erythrocytes, 48 h. Potency, µM (titrated, usually from 28.7 µM), hits mostly inhibitors. actives 5.9% (n = 310,000); active = well fitted inhibition curve with a large enough effect; inconclusive = small, poorly fitted or top-dose-only effect, or another doubt; inactive = no such curve, though single readings can be large or run the other way
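Compounds are pin-transferred into medium, infected erythrocytes (2% hematocrit, 0.1% parasitemia final) are added, and plates sit one parasite generation at 37 C in 5% CO2. Detection reagent is then added and luminescence measured.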
SARS PLP yeast – SARS-CoV PLP inhibition in yeast; Potency, µM (series often up to 32.9 µM), usual class: activators; S. cerevisiae expressing SARS-CoV PLpro, growth rescue; AID 485353; actives 0.19% (n = 330,000); note: nearly all actives have a fitted effect of over 55% in size
NS1 function inh – blocks influenza NS1 protein function; Potency, µM (doses to about 46.1 µM); actives 0.4% (n = 270,000); note: actives are rising curves; nearly all actives have a fitted effect of over 50% in size
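Growth recovery, yeast-based: influenza A NS1 expressed in S. cerevisiae causes slow growth, and suppressors are detected by OD600. The parent strain without NS1 is used as positive control.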
CHX counter – counter-screen for Shiga toxin inhibitors: cycloheximide protein synthesis inhibition. actives 12% (n = 300,000). max response, %. cell reporter, cycloheximide protein synthesis inhibition counterscreen; in the data active = max response mostly above about 13%, no sharp cut-off; inactive = mostly below about 14%; note: read at 38.3 µM for the half of the compounds with a filed dose
Large screens that a line does not name were inactive. Unless noted, calls come from the whole dose curve.

Cc1cc(N(CC(=O)NC(C)C)S(C)(=O)=O)ccc1Br	Pf growth 96h inconclusive
Fc1cccc(/C=N/Nc2ncnc3nc[nH]c23)c1	Shiga toxin inh 71, Pf growth 96h inconclusive, Pf growth 48h inconclusive, CHX counter 83
CCn1c(/C=N/c2nc3ccccc3n2C)nc2ccccc21	CHX counter 13
CCCn1c(N)c(N(CCOC)C(=O)c2ccc([N+](=O)[O-])cc2Cl)c(=O)[nH]c1=O	Pf growth 96h inconclusive
O=C(O)C1CC=CCC1C(=O)Nc1ccc(S(=O)(=O)N2CCCc3ccccc32)cc1 (configuration not stated)	Pf growth 96h 10.4µM, NS1 function inh inconclusive
COc1cccc(OC)c1C(=O)Nc1ccc2c(c1)Cc1ccccc1-2	none
CC(C)(C)NC(=O)C(c1cccs1)N(Cc1ccc(F)cc1)C(=O)c1csnn1 (configuration not stated)	Pf growth 48h 9.3µM
COc1ccc(OCCCC(=O)N(C)CC(=O)Nc2ccccc2Cl)cc1	Pf growth 96h inconclusive
CC(=O)n1cc([C@H]2C=C(C(=O)Nc3ccccc3)O[C@@H](OCc3ccc(CO)cc3)C2)c2ccccc21	Pf growth 96h 11.7µM, Pf growth 48h 8.28µM, NS1 function inh inconclusive
COc1ccc(NC(=O)CNC(=O)C2CCCCC2)cc1	CHX counter 22
Cn1c(=O)c2ncn(CC(=O)NCCOCc3ccccc3Cl)c2n(C)c1=O	none
CCC(C(=O)Nc1ccsc1C(=O)OC)c1ccccc1 (configuration not stated)	none
O=C(CCC1CCN(Cc2ccc(Cl)cc2)CC1)NC1CC1	Pf growth 96h 1µM
CC(C)CC(COCc1ccc(Cl)cc1)N1CCN(C(=O)c2ccc(Cl)cc2Cl)CCC1=O (configuration not stated)	Pf growth 96h inconclusive, Pf growth 48h 10.4µM (no result: NS1 function inh)
CC(=O)N1CC(C)Sc2ccc(S(=O)(=O)N3CCCCC3)cc21 (configuration not stated)	none
CNC(=O)c1ccc(-n2nc(C)cc2-c2ccccc2)cc1	Pf growth 96h inconclusive, Pf growth 48h 1.7µM
Cc1cc(Nc2nnnn2-c2ccccc2)n(-c2ccc(Cl)cc2)n1	Pf growth 48h 4.65µM (no result: Pf growth 96h)
COc1cc2c(c3oc(-c4ccccc4)cc(=O)c13)C=CC(C)(C)O2	Shiga toxin inh 37, Pf growth 96h inconclusive, Pf growth 48h inconclusive, CHX counter 25
O=C1Nc2ccccc2/C1=N/N=C/c1cccc(O)c1	Shiga toxin inh 48, CHX counter 49
CCN1CCN(Cc2ccc(NC(=O)c3ccc(C)c(/C=C/c4cnc(Nc5cc(N6CCNCC6)nc(C)n5)cn4)c3)cc2C(F)(F)F)CC1	Pf growth 96h inconclusive, Pf growth 48h inconclusive
Fc1cc(F)nc(NCc2ccccc2)n1	none
COc1ccc(/C=N/Nc2ccccc2C(=O)O)cc1Cn1cc([N+](=O)[O-])cn1	Shiga toxin inh 56, Pf growth 48h inconclusive, CHX counter 46
O=C(Nc1ccccn1)C(F)(F)C(F)(F)C(F)(F)C(F)(F)C(=O)Nc1ccccn1	none
Cc1[nH]cnc1CSCc1ccc(Cl)cc1	Shiga toxin inh 73, Pf growth 96h inconclusive, Pf growth 48h inconclusive, NS1 function inh inconclusive, CHX counter 23
O=C(NC12CC3CC(CC(C3)C1)C2)N1CCN(c2ncccn2)CC1	Pf growth 96h inconclusive
C=CCn1c(SCC(=O)c2c(N)n(C3CC3)c(=O)[nH]c2=O)nnc1-c1ccc(OC)cc1	Pf growth 96h inconclusive, Pf growth 48h inconclusive (no result: Shiga toxin inh, NS1 function inh, CHX counter)
COCCCNC(=O)c1cc2c(-c3ccc(Cl)cc3)nn(C)c2s1	none (no result: Pf growth 48h)
O=C(Nc1ccc2nccnc2c1)c1cnccn1	Shiga toxin inh 47, Pf growth 96h inconclusive, CHX counter 19 (no result: Pf growth 48h)
CCOc1ccc(NC(=O)N2CCC(n3nnc4ccccc43)CC2)cc1	Pf growth 48h inconclusive
Oc1ccccc1N=Nc1ccccc1O	Shiga toxin inh 194, Pf growth 48h 2.6µM, CHX counter 94 (no result: NS1 function inh)
COc1cc(C(C)=O)ccc1OCC(=O)c1cc(C)n(C2CC2)c1C	Pf growth 96h 12µM, Pf growth 48h inconclusive
O=C1CSC(=S)N1N=C1CCCCCC1	CHX counter 14
Cc1ccc(CC(=O)N2CCN(C(=O)c3ccco3)CC2)cc1	Pf growth 48h inconclusive (no result: NS1 function inh)
CCNC(=S)/N=C(/Nc1ccc(OC)cc1)Nc1nc(C)cc(C)n1	Pf growth 96h inconclusive, Pf growth 48h inconclusive
